From PubChem BioAssay (NCATS)
Results filed as inconclusive are left out. A call without a number means that no potency is given here. Activity calls are given as the source filed them. The call rests on the fitted dose curve; in most records, active means well fitted curve in the direction sought with a large enough effect; inconclusive means small, poorly fitted or top-dose-only effect, or another doubt; inactive means no such curve, though single readings can be large; an effect the other way counts as inactive or inconclusive.

How the values were obtained:
[1] = target: Metallo-beta-lactamase type 2 (Klebsiella pneumoniae) (UniProt C7C422); test: qHTS to identify inhibitors of the New Delhi Metallo-beta-lactamase (NDM): assay validation screen against the NCATS LOPAC Collection (AID 1794843);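 further: nitrocefin turnover by NDM-1 measured as 485 nm absorbance at plateau; series mostly up to about 38 µM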
Sequence of Metallo-beta-lactamase type 2 (Klebsiella pneumoniae) (C7C422 whole entry, looked up): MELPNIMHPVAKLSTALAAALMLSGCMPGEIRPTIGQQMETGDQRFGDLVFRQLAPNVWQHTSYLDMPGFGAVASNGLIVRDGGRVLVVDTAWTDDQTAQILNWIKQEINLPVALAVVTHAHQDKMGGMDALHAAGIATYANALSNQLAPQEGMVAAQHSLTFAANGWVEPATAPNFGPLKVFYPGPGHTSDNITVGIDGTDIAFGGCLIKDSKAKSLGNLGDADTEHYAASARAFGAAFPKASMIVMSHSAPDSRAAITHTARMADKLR
In short: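 Enzyme 2 nM final, 50 mM HEPES pH 7.0, 1 uM ZnSO4, 0.01% Tween20; cpds in DMSO, preincub w/ enzyme; + nitrocefin (50 uM stock); A485 at plateau; no-enzyme column as blank.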

[2] = target: Glutathione peroxidase 1 (Homo sapiens) (UniProt P07203); test: Primary qHTS Assay for Inhibitors of Recombinant Selenoprotein Glutathione Peroxidase 1 (GPX1) (AID 1845191); further: nearly all actives have a fitted effect of over 65% in size; further: potency means the concentration at half of the fitted maximal effect
Sequence of Glutathione peroxidase 1 (Homo sapiens) (P07203 whole entry, looked up): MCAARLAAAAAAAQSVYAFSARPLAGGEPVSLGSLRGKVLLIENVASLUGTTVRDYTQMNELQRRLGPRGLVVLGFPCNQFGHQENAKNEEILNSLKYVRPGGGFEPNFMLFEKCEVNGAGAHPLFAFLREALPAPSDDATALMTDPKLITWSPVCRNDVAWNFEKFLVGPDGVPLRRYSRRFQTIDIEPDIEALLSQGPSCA
In short: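 GPX1 10 nM, GR 100 nM, GSH 1 mM, NADPH 0.5 mM, CHP 0.5 mM (final). 30-min cpd preincubation, RT. Ex340/Em450 read t=0, t=15 min.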

[3] = target: Phospholipid hydroperoxide glutathione peroxidase GPX4 (Homo sapiens) (UniProt P36969); test: Primary qHTS Assay for Inhibitors of Recombinant Selenoprotein Glutathione Peroxidase 4 (GPX4) (AID 1845192); further: nearly all actives have a fitted effect of over 65% in size; further: potency means the concentration at half of the fitted maximal effect
Sequence of Phospholipid hydroperoxide glutathione peroxidase GPX4 (Homo sapiens) (P36969 whole entry, looked up): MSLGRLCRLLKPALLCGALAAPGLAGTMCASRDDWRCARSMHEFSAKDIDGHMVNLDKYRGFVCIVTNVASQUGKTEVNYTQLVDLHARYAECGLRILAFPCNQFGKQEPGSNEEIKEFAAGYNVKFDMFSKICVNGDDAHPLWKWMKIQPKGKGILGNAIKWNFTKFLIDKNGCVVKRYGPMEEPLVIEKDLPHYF
In short: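 qHTS, GR-coupled: GPX4 200 nM + cpd 30 min RT → GSH 1 mM, NADPH 0.5 mM, GR 100 nM → CHP 0.5 mM start; fluor 340/450 at t0 and t15 min; no-enzyme wells as control.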

Row | Compound | Potency [1] | Potency [2] | Potency [3]
1 | Cc1cc2c(cc1Cl)N(C(=O)Nc1ccc(Oc3cccnc3C)nc1)CC2 | inactive | inactive | inactive
2 | O=C(NOCC1CC1)c1cc(Br)c(F)c(F)c1Nc1ccc(I)cc1Cl | inactive | inactive | inactive
3 | COc1cc2c(CCNC(C)=O)c[nH]c2cc1Cl | inactive | inactive | inactive
4 | CN1C2CCC1CC(OC(=O)C(O)c1ccccc1)C2 (stereo unspecified) | inactive | inactive | inactive
5 | Cn1c(=O)c(-c2c(Cl)cccc2Cl)cc2cnc(Nc3ccc(N4CCOCC4)cc3)nc21 | inactive | inactive | inactive
6 | CC(C(=O)O)c1ccc(C(=O)c2ccccc2)s1 (stereo unspecified) | – | inactive | inactive
7 | O=C(OCc1ccccc1)c1ccccc1 | – | inactive | inactive
8 | CCCCCCOc1ccccc1C(N)=O | – | inactive | inactive
9 | O=C1NC(=O)c2c1c(-c1ccccc1)cc1[nH]c3ccc(O)cc3c21 | – | inactive | inactive
10 | CN(C)[C@@H]1C(=O)C(C(=O)NCN2CCCC2)=C(O)[C@@]2(O)C(=O)C3=C(O)c4c(O)cccc4[C@@](C)(O)C3C[C@@H]12 (stereo partly specified) | – | inactive | inactive
11 | Nc1c(CC(=O)O)cccc1C(=O)c1ccc(Br)cc1 | – | inactive | inactive
12 | O=C(Nc1cccc(C(=O)Nc2ccc(S(=O)(=O)O)c3cc(S(=O)(=O)O)cc(S(=O)(=O)O)c23)c1)Nc1cccc(C(=O)Nc2ccc(S(=O)(=O)O)c3cc(S(=O)(=O)O)cc(S(=O)(=O)O)c23)c1 | – | inactive | inactive
13 | CNC(=O)c1c(I)c(NC(=O)CCCCC(=O)Nc2c(I)c(C(=O)O)c(I)c(C(=O)NC)c2I)c(I)c(C(=O)O)c1I | – | inactive | inactive
14 | CN(C)CCn1nnnc1SCC1=C(C(=O)O)N2C(=O)[C@@H](NC(=O)Cc3csc(N)n3)[C@H]2SC1 | – | 4.53 µM (active) | 12.6 µM (active)
15 | c1ccc(-c2ccccn2)nc1 | – | inactive | inactive
16 | C#C[C@]1(O)CC[C@H]2[C@@H]3CCC4=Cc5oncc5CC4(C)[C@H]3CCC21C (stereo partly specified) | – | inactive | inactive
17 | CC(C)c1cccc(C(C)C)c1N1C(=O)c2ccc(O)cc2C1=O | – | inactive | –
18 | Cn1ncc(S(=O)(=O)Cc2ccccc2)c(Br)c1=O | – | inactive | inactive
19 | CCOc1ccc2nc(S(N)(=O)=O)sc2c1 | – | inactive | –
20 | CCCOC(=O)c1ccc(O)cc1 | – | inactive | inactive
21 | C=CCc1cccc(/C=N/NC(=O)CN2CCN(Cc3ccccc3)CC2)c1O | – | inactive | inactive
22 | O=[N+]([O-])c1ccc(CSc2ncnc3c2ncn3[C@@H]2O[C@H](CO)[C@@H](O)[C@H]2O)cc1 | – | inactive | inactive
23 | N[C@@H](CC(=O)O)C(=O)O | – | inactive | inactive

Row | Compound | Potency [1] | Potency [2] | Potency [3]
24 | C=C[C@H]1CN2CC[C@@H]1C[C@@H]2[C@@H](O)c1ccnc2ccc(OC)cc12 | – | inactive | inactive
25 | C#C[C@]1(O)CC[C@H]2[C@@H]3CCc4cc(O)ccc4[C@H]3CC[C@@]21C | – | inactive | inactive
26 | COCCOc1cc2ncnc(Cl)c2cc1OCCOC | – | inactive | inactive
27 | Cc1cc(NC2CCCCC2)nc(-n2nc(C)cc2C)n1 | – | inactive | –
28 | O=C1CN(/N=C/c2ccc([N+](=O)[O-])o2)C(=O)N1 | – | inactive | inactive
29 | CSc1nc(N)c2ncn([C@@H]3O[C@H](COP(=O)(O)OP(=O)(O)OP(=O)(O)O)[C@@H](O)[C@H]3O)c2n1 | – | inactive | inactive
30 | CCCCCCCC/C=C/C(=O)O | – | inactive | inactive
31 | CC(C(=O)O)c1ccc(C(=O)c2cccs2)cc1 (stereo unspecified) | – | inactive | inactive
32 | N[C@H](CCCP(=O)(O)O)C(=O)O | – | inactive | inactive
33 | CN1C2CC(OC(=O)[C@H](CO)c3ccccc3)CC1C1OC12 (stereo partly specified) | – | inactive | inactive
34 | Cc1ccc(S(=O)(=O)/C=C/C#N)cc1 | – | inactive | –
35 | Clc1ccc(N2CCN(Cc3c[nH]c4ncccc34)CC2)cc1 | – | inactive | –
36 | O=C(O)[C@H](O)[C@@H](O)[C@H](O)[C@H](O)CO | – | inactive | inactive
37 | C=C[C@@H]1CN2CC[C@@H]1C[C@H]2[C@H](O)c1ccnc2ccc(OC)cc12 | – | inactive | inactive
38 | CC(C)NC[C@H](O)COc1cccc2[nH]ccc12 | – | inactive | inactive
39 | CC(=O)N[C@H](C(=O)O)C(C)(C)SN=O | – | inactive | inactive
40 | c1ccc2sc(SN3CCOCC3)nc2c1 | – | 20.2 µM (active) | –
41 | O=c1[nH]c2ccccc2n1CCCN1CCN(C(c2ccccc2)c2ccccc2)CC1 | – | inactive | inactive
42 | CCCCCCCCCCCCCCCC(=O)OC(CC(=O)O)C[N+](C)(C)C (stereo unspecified) | – | inactive | inactive
43 | O=[N+]([O-])c1ccc2c(c1)S(=O)(=O)C=C2 | – | inactive | inactive
44 | CC[C@@H](C)[C@H]1O[C@]2(CC[C@@H]1C)C[C@@H]1C[C@@H](C/C=C(\C)[C@@H](O[C@H]3C[C@H](OC)[C@@H](O[C@H]4C[C@H](OC)[C@@H](O)[C@H](C)O4)[C@H](C)O3)[C@@H](C)/C=C/C=C3\CO[C@@H]4[C@H](O)C(C)=C[C@@H](C(=O)O1)[C@]34O)O2 | – | inactive | inactive
45 | CC(C)(NS(=O)(=O)c1ccc(Oc2ccc(F)cc2)cc1)C(=O)NO | – | inactive | inactive
46 | CO[C@@]1(NC(=O)Cc2cccs2)C(=O)N2C(C(=O)O)=C(COC(N)=O)CS[C@@H]21 | – | 6.4 µM (active) | inactive
